According to PubChem BioAssay AID720526 (National Center for Advancing Translational Sciences (NCATS), 2013):
Inconclusive results are not listed. A number with no mark means an inactive call. Calls of active or inactive are those of the source. Calls follow the shape of the dose curve; as a rule, active = well fitted activation curve with a large enough effect; inconclusive = small, poorly fitted or top-dose-only effect; inactive = no such curve, though single readings can be large or run the other way.

test: qHTS Assay for NPC1 Promoter Activators: Hit Validation Using Renila Luciferase Read-Out for NPC1; conditions: Huh7 NPC1 promoter-luciferase reporter, luminescence, 24 h; series mostly up to 76.9 µM; activity change, positive = activation: at the top concentration; as to activity change, positive = activation: % of control where 0% means no effect
Description: Niemann Pick Type C (NPC) is a rare neurodegenerative lipidosis that is characterized by lipid storage in the endosomal/lysosomal system. Treatment modalities for this devastating disease are currently non-existent due to the severe obstacles associated with accessing the central nervous system with proteins or genes. The majority of mutations causing NPC disease are missense mutations that are distributed throughout the length of the NPC1 protein, with the most prevalent being the I1061T allele. Although NPC1 mutant proteins may be functional, they are typically trapped in the ER due to misfolding. […] We have developed and optimized a cell based renilla luciferase reporter assay in 1536 well format for the identification of up-regulators of the mutant Rab9 promoter. This assay presents data on the validation of hits from the primary screen, which used a firefly luciferase read-out. NIH Chemical Genomics Center [NCGC] NIH Molecular Libraries Probe Production centers Network [MLPCN] MLPCN Grant: MH089375 Assay Submitter (PI): Yiannis A. Ioannou
Huh7 cells stably expressing NPC promoter-luciferase will be seeded at 1,500 cells/well in 5 uL in 1,536-well white opaque plates with 23 nL/well of compound in DMSO solution. The assay plates will be incubated at 37 deg C for 24 hours, after which 3 uL/well BriteLite plus luciferase detection reagent mixture (Perkin Elmer) will be added. Luminescence signal will be measured in a ViewLux plate reader (Perkin Elmer) after a 10 minute incubation at the room temperature.
Potency is read from the fitted curve at half-maximal effect.

| SMILES | activity change, positive = activation | Potency |
| --- | --- | --- |
| CCOC(=O)c1csc(COc2ccc(OC)cc2)n1 | -7.41% |  |
| CC1(C)CC(=O)c2c(O)c(-c3ccccc3)c(=O)n(-c3ccccc3)c2C1 | 18.9% |  |
| CC(Sc1ncnc2c1cnn2-c1ccccc1)C(=O)Nc1ccc(N2CCOCC2)cc1 (stereo not given) | -18% |  |
| CCOc1ccc(CNC(=O)C2CCCN(S(C)(=O)=O)C2)cc1OC (stereo not given) | -6.53% |  |
| COC(=O)c1ccccc1S(=O)(=O)NNC(=O)Nc1ccccc1 | -8.36% |  |
| COc1cccc(C(C(=O)NC2CCCC2)N(CCC(C)C)C(=O)CCC(=O)Nc2cc(C)on2)c1 (stereo not given) | 22% |  |
| O=C(CSc1nccn1Cc1ccco1)Nc1ccccc1F |  | 36.8 µM (active) |
| O=C(NC(=S)Nc1ccc(CN2CCCCC2)cc1)c1cc2ccccc2o1 | -40.3% |  |
| Cc1ccc(CNC(=O)Nc2ccc(C)cc2)cc1 | -6.85% |  |
| Cc1ccccc1NC(=O)Cc1nc(COC(=O)CC(C)c2ccccc2)cs1 (stereo not given) | -2.66% |  |
| N#CC/C(N)=N/NC(=O)CCCNc1ncc(C(F)(F)F)cc1Cl | -24.6% |  |
| O=S(=O)(c1cccs1)N1CCN(c2ncccn2)CC1 | -0.337% |  |
| COc1ccc(-c2cc(C(=O)Nc3ccccc3F)on2)cc1 | -15.9% |  |
| Brc1ccccc1-c1nnc(CSc2nnc3sc4ccccc4n23)o1 | 3.11% |  |
| O=C(Nc1ccc(-c2nc3cccnc3s2)cc1)c1ccc(Cl)nc1 | 1.87% |  |
| COC(=O)CSc1nc2cc3c(cc2cc1C#N)OCO3 | -11.1% |  |
| COc1ccccc1C(=O)Nc1nnc(SCC(=O)NC2CCCC2)s1 | 18.1% |  |
| O=C(NCCc1ccccc1)c1cc2ncc(Br)cn2n1 | -3.26% |  |
| Cc1ccc(NC(=O)NC(=O)c2ccccc2)cc1F | -4.34% |  |
| CCOC(=O)c1cc2sccc2n1CC(=O)N1CCCc2ccccc21 | 0.273% |  |

| SMILES | activity change, positive = activation | Potency |
| --- | --- | --- |
| O=C(CSc1nnc(-c2ccc([N+](=O)[O-])cc2)o1)Nc1ccccn1 | -72.1% |  |
| CCC(=O)NC(=S)Nc1ccc(N2CCOCC2)cc1 | 14.4% |  |
| O=C(CSc1nnc(Cc2cc(=O)[nH]c(=O)[nH]2)n1-c1ccc(Cl)cc1)NC1CCCC1 | -6.19% |  |
| COc1ccc(/C=C\c2onc(C)c2S(=O)(=O)N2CCC(C(=O)NCCC(C)C)CC2)cc1 | -44.7% |  |
| O=C(COC(=O)c1ccc(-c2nnc(-c3ccccc3)o2)cc1)c1ccccc1 | -10.3% |  |
| NC(=O)COC(=O)c1ccc2noc(-c3ccccc3)c2c1 | 0.358% |  |
| CCCNC(=O)C1CCN(S(=O)(=O)c2ccc3[nH]c(=O)ccc3c2)CC1 | 14.4% |  |
| Nc1c(N(CCO)C(=O)/C=C/c2ccco2)c(=O)[nH]c(=O)n1Cc1ccccc1 | 13.3% |  |
| O=C(CCCN1C(=O)C(c2ccccc2)Oc2cccnc21)Nc1ccccc1Cl (stereo not given) | 15% |  |
| COC(=O)Nc1nc2ccc(Br)cc2s1 | 17.5% |  |
| CCc1cc(C(=O)Nc2ccccc2)cs1 | -45.1% |  |
| CC1CCc2sc(C(=O)NNC(=S)NC3CC3)cc2C1 (stereo not given) | -42.4% |  |
| O=C(CN1C(=O)COc2ccc(Cl)cc21)NCC1CCCO1 (stereo not given) | 2.71% |  |
| Nc1ccccc1C(=O)N/N=C1/C2CN3CCN(C2)CC1(Cc1ccccc1)C3 | -10.4% |  |
| Cc1ccc(S(=O)(=O)N2CCN(c3cnn(C)c(=O)c3Cl)CC2)cc1 | -6.07% |  |
| Cc1ccc(C#N)c(SCC(=O)Nc2nccs2)n1 | -7.61% |  |
| CCC1CCCCN1CCCNC(=O)c1ccc2nc(N3CCCCC3)sc2c1 (stereo not given) | -32.3% |  |
| CC(=O)NC(CCCN1C(=O)c2ccccc2C1=O)c1nnn(C)n1 (stereo not given) | -17.1% |  |
| O=C(O)C1=CC[C@@H](c2ccc(Cl)cc2)N(S(=O)(=O)c2ccc(Cl)cc2)[C@H]1c1ccccc1 |  | 14.6 µM (active) |
| CC(C)(C)C(=O)N/C(N)=N/c1nc2ccccc2o1 | -60.7% |  |
